This passage reports inhibition results from PubChem BioAssay AID651650 (Sanford-Burnham Center for Chemical Genomics, 2012).

For the assay, the target named is Neuropilin-1 (Homo sapiens) (UniProt O14786). The assay can be described thus: NRP-1 b1b2 CendR peptide binding inhibitors, dose response, biochemical, FP and AlphaScreen panel (AID 651650). The following applies: NRP-1 b1b2 / RPARPAR peptide binding, FP or AlphaScreen; run 1, at 100 µM (top of the series). (In general: Alpha assays give light when donor and acceptor beads are brought close together.)
Neuropilin-1 (Homo sapiens), sequence (O14786 whole entry, looked up): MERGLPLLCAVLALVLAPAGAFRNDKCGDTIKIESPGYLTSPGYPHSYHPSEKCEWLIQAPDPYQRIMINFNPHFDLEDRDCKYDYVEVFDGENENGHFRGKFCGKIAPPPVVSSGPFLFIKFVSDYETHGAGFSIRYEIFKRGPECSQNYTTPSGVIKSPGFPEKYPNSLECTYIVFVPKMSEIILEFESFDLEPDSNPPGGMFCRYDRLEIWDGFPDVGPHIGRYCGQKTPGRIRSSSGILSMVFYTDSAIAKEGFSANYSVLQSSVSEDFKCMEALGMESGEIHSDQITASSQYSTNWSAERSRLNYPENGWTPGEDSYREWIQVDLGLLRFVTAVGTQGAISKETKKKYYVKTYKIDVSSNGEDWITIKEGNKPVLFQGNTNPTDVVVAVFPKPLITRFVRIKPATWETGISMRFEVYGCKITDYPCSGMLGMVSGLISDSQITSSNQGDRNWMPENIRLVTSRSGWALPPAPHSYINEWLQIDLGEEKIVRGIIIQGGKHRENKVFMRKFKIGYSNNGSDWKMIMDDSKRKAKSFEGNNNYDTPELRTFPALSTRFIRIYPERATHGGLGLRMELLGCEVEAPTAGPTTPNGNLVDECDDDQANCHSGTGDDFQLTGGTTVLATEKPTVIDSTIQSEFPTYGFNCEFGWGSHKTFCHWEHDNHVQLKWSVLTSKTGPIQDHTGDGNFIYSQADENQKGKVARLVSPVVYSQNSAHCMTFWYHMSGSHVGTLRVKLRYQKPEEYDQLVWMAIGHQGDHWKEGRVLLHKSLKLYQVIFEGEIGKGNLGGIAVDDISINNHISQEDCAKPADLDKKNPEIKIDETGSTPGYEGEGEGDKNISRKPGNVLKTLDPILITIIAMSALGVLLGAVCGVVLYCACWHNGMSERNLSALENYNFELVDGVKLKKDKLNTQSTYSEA
On to `CCCc1c(C)nc(N2CCN(c3ccccc3OC)CC2)[nH]c1=O`, for which the inhibition stood at 37.3%.
Take `Oc1ccc(-c2nc3ncccn3c2Nc2ccc3c(c2)OCO3)cc1`: the inhibition is 41.8%.
The result for `c1ccc2c3n(nc2c1)CCCO3` reads 27.6%; that for `NCCCC[C@H]1CN=C(N)N1CCC12CC3CC(CC(C3)C1)C2`, 70.7%.
With `O=C(O)c1ccc(C(=O)Nc2cccc3ccccc23)c(C(=O)O)c1` the figure was 76.6%; with `Cc1ccc(-n2c(-c3ccco3)nc3c(cnn3-c3ccc(C)cc3)c2=O)cc1`, 50.3%.
The result for `CN(C)/N=C/c1ccc(Sc2ccc([N+](=O)[O-])cc2[N+](=O)[O-])o1` reads 55.1%.
As to `COc1ccc(NC(=O)CN(C)CC(=O)Nc2cccc(F)c2)cc1Cl`, the inhibition was 71.1%.
With `O=C(c1ccccn1)N1CCN(S(=O)(=O)c2ccccc2)CC1`, the inhibition was 80.9%.
With `CCOC(=O)C1(Cc2cccc(F)c2)CCN(Cc2ccon2)CC1`, the inhibition was 61.1%.
With `CN1C(=O)c2oc3ccccc3c(=O)c2C1c1ccccn1` (centres undefined) the figure was 82.2%; with `COC(=O)C[C@H]1c2cc(F)ccc2S(=O)(=O)N1C(C)C`, 29.9%.
For the molecule `CCOC(=O)C1CCN(S(=O)(=O)c2ccc3c(c2)CCN3C(=O)C2CCC2)CC1`, the inhibition came to 6.43%.
In the case of `Cc1nc(Nc2ccc(S(N)(=O)=O)cc2)oc1C`, the inhibition is 60.3%.
On to `O=C(c1ccc(-c2cccc(Cl)c2)o1)N1CCN(c2ccc([N+](=O)[O-])cc2)CC1`, for which the inhibition came out at 21.7%.
Regarding `CC(=O)C(=Cc1ccc(Cl)cc1)C(=O)c1ccccc1`, the inhibition turned out to be 27.1%.
The result for `CC1(C)c2ccccc2C(=O)c2ccccc21` reads -7.21%; that for `Cc1ccc2c(c1)C(c1ccncc1)=NNC(c1ccc(F)cc1)=N2`, 36.3%; that for `Cc1cccc(CN2CCN(C3CN(Cc4cn(Cc5cccc(Cl)c5)nn4)S(=O)(=O)C3)CC2)c1` (centres undefined), 33.2%.
For the molecule `COc1ccc(CCNC(=O)c2ccc(Cl)c(S(=O)(=O)N(C)c3ccccc3)c2)cc1`, the inhibition was -7.22%.
With `CC(CN1CCCCC1)OC(=O)c1ccc(Cl)cc1Cl` (centres undefined), the inhibition was 30.1%.
In the case of `CCOC(=O)N1CCN(C(=O)Nc2ccc3nc(C)c(C)nc3c2)CC1`, the inhibition was -6.06%.
With `Cc1ccc(NC(=S)N2CCN(Cc3ccccc3)CC2)cc1`, the inhibition is -7.69%.
For `O=C(NCc1ccccc1)c1cccc(S(=O)(=O)N2CCCCC2)c1`, the inhibition was determined as 61.2%.
Take `COc1cc(OC)nc(NC(=O)COC(=O)c2cccc(Cl)c2)n1`: the inhibition was found to be 98.8%.
Consider `C=CCOc1c(CNc2ncn[nH]2)cccc1OCC`, for which the inhibition worked out at 33.2%.
With `NC(=O)C1CCN(c2nc(-c3ccc4occc(=O)c4c3)cs2)CC1` the figure was 53.3%; with `Cc1cc(=O)n2nc(N3CCCC(C(=O)N4CCOCC4)C3)sc2n1` (centres undefined), 17%; with `CC(C)(C)n1nc(-c2ccc(F)cc2)c2c(N)ncnc21`, 39.3%.
For `COc1cc(Cn2nnc3ccccc32)cc(Br)c1O`, the inhibition was found to be 37.3%.
Take `CCN(Cc1ccncc1)C(=O)c1cc(COc2ccc(F)cc2F)on1`: the inhibition amounted to 18.1%.
With `Cn1c(=O)c2[nH]c(NCCCN3CCOCC3)nc2n(C)c1=O` the figure was 44.2%.
As to `CCOCCCNC(=O)C(c1ccc(C)cc1)N(Cc1cccs1)C(=O)c1ccccc1O` (centres undefined), the inhibition came out at 24.4%.
Regarding `COc1ccccc1COc1ccc2c(C)c(CC(=O)O)c(=O)oc2c1C`, the inhibition worked out at 44.2%.
The result for `N/C(CSc1ccc(Cl)cc1)=N\S(=O)(=O)c1ccc(Cl)cc1` reads 37.6%.
On to `CC1(C(=O)NCc2cccc3ccccc23)CCN1Cc1cccc2c1OCO2` (centres undefined), for which the inhibition stood at 21%.
`COc1ccc(C(O)c2nc(-c3ccc4ccccc4c3)cs2)cc1` (centres undefined): the inhibition amounted to 26.1%.
Regarding `O=C(CCc1ccc(Oc2cc([N+](=O)[O-])cc([N+](=O)[O-])c2)cc1)N1CCCCCC1`, the inhibition amounted to 75.6%.
`CCC1=C(OC(=O)N(CC)CC)N2C(=O)OC(=NCC(=O)OC)[C@]2(Cc2ccccc2)[C@H]2C1=CC[C@H]1C(=O)N(CC(=O)OC)C(=O)[C@H]12`: the inhibition amounted to 70.2%.

By inhibition is commonly meant the change of the read-out against control, counted positive when it falls.
